The values below come from PubChem BioAssay (NCATS).

Each structure is given as a SMILES string. Unmarked numbers belong to inactive results. Results filed as inconclusive are left out. The source made the active and inactive calls. The call rests on the fitted dose curve; in most records, active means well fitted curve in the direction sought with a large enough effect; inconclusive means small, poorly fitted or top-dose-only effect, or another doubt; inactive means no such curve, though single readings can be large; an effect the other way counts as inactive or inconclusive.

Assay [1] concerns the target Glutathione peroxidase 1 (Homo sapiens) (UniProt P07203). Briefly: Primary qHTS Assay for Inhibitors of Recombinant Selenoprotein Glutathione Peroxidase 1 (GPX1) (AID 1845191). Further: nearly all actives have a fitted effect of over 65% in size. On activity, negative = inhibition: on the % scale 0 is the no-effect control and ±100 the full control effect. The method in brief:
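GR-coupled assay: compounds preincubated 30 min at room temperature with GPX1, then reaction started with CHP; final 10 nM GPX1, 1 mM GSH, 0.5 mM CHP, 0.5 mM NADPH, 100 nM GR, 0.01% BSA, pH 7.5 Tris buffer. NADPH fluorescence (340/450 nm) read at 0 and 15 min.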
On the technique in general: qHTS replaces the single test concentration by a dilution series.

In assay [2] the target is Phospholipid hydroperoxide glutathione peroxidase GPX4 (Homo sapiens) (UniProt P36969). Briefly: Primary qHTS Assay for Inhibitors of Recombinant Selenoprotein Glutathione Peroxidase 4 (GPX4) (AID 1845192). Further: nearly all actives have a fitted effect of over 65% in size. On activity change, negative = inhibition: series mostly up to about 50 µM; on the % scale 0 is the no-effect control and ±100 the full control effect. The method in brief:
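GR-coupled assay: recombinant GPX4 preincubated 30 min with compound at room temperature; final 200 nM GPX4, 1 mM GSH, 0.5 mM cumene hydroperoxide, 0.5 mM NADPH, 100 nM GR, 0.01% BSA, pH 7.5 Tris. NADPH fluorescence (340/450 nm) read at 0 and 15 min.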

The target in assay [3] is Luciferin 4-monooxygenase (Photinus pyralis) (UniProt P08659). Briefly: Primary firefly luciferase (FLuc) qHTS assay for identification of artifact compounds. (AID 1845220). Further: nearly all actives have a fitted effect of over 60% in size.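 On activity change, negative = inhibition: series mostly up to about 54 µM; plate controls were DMSO vehicle for no effect and no enzyme for full effect.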 The method in brief:
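Enzymatic FLuc inhibition assay: compounds pre-exposed to luciferin/ATP (10 uM each) for 15 min, then purified P. pyralis enzyme at 10 nM added. Read-out: luminescence at 5 min.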

Assay [4] is described as follows: Primary fluorescence-based thiol-reactive (MSTI) qHTS assay for identification of artifact compounds. (AID 1845221). Further: nearly all actives have a fitted effect of over 65% in size. Further: potency means the concentration at half of the fitted maximal effect.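 On activity change, negative = thiol reactive: series mostly up to about 54 µM; thiol-reactive compounds lower the probe fluorescence signal.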 The method in brief:
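One-hour, room-temperature, dark incubation of compound with 4 uM MSTI in PBS (pH 7.4, 2% DMSO) precedes a fluorescence read at 525 nm excitation, 598 nm emission; Hill-equation fitting yields concentration-response values.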

Assay [5] has as its system Nanoluciferase (engineered Oplophorus gracilirostris luciferase). Briefly: Primary Nanoluciferase (NLuc) qHTS assay for identification of artifact compounds. (AID 1845222).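 Further: NLuc secreted into diluted conditioned medium of S16 cells; series mostly up to about 54 µM; 0% = DMSO and -100% = no enzyme.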 The method in brief: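 S16 cell supernatant NLuc, 1:55; cpds qHTS; 15 min RT dark; Nano-Glo substrate 1:100, 5 min; luminescence; Hill fit of % inhibition.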
Assay [6] in a line: Primary redox qHTS assay for identification of artifact compounds. (AID 1845223).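 Further: 0% = DMSO and 100% = reference compound.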 The method in brief: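 Amplex Red (25 uM) and HRP (250 mU/mL) in HBSS, with compounds for 15 min, then 250 uM DTT for 30 min, room temperature, dark. Fluorescence 525/598 nm read; normalized to DMSO and 10 uM DA3003; Hill fit.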

Sequence of Glutathione peroxidase 1 (Homo sapiens) (P07203 whole entry, looked up): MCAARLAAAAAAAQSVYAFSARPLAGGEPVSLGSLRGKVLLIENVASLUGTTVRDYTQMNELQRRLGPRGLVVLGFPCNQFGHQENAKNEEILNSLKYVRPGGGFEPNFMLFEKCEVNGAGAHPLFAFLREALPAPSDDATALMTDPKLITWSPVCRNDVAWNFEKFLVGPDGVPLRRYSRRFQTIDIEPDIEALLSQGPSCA
Sequence of Phospholipid hydroperoxide glutathione peroxidase GPX4 (Homo sapiens) (P36969 whole entry, looked up): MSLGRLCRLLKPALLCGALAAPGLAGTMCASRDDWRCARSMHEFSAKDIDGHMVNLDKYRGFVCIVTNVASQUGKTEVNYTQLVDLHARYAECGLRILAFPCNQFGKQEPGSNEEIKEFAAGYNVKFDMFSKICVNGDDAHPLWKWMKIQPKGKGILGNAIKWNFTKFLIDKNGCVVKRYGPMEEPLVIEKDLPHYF

As to `C=C1CC[C@@]2(OC1)O[C@H]1CC3C4CC=C5C[C@@H](O[C@@H]6O[C@@H](C)[C@H](O)[C@@H](O)[C@H]6O)C[C@@H](O[C@@H]6O[C@H](C)[C@H](O)[C@H](O)[C@H]6O[C@@H]6O[C@@H](C)[C@H](O)[C@@H](O)[C@H]6O)[C@]5(C)C4CC[C@]3(C)[C@H]1[C@@H]2C` (stereo partly drawn), the Potency result in assay [1] and in assay [2] was “inactive” in each case. The outcome in assay [3] is “inactive [at 11.6 µM]”. Besides, the activity change, negative = thiol reactive in assay [4] is 170% [at 11.5 µM]. Further, in assay [5], the activity, negative = inhibition is -0.58% [at 11.6 µM]. Besides, the redox activity (% of DA3003) in assay [6] is 1.1% [at 11.5 µM].
As for `C=C1CCC2C(C)(C(=O)OC)CCCC2(C)C1CCC1=CCOC1=O` (stereo not drawn), the Potency result in assay [1], in assay [2], in assay [3], in assay [4], in assay [5] and in assay [6] was “inactive” in each case.
Regarding `COc1ccc(C2C(C(=O)O)C(C(=O)O)C2c2ccc(OC)cc2O[C@@H]2O[C@H](CO)[C@@H](O)[C@H](O)[C@H]2O)c(O[C@@H]2O[C@H](CO)[C@@H](O)[C@H](O)[C@H]2O)c1` (stereo partly drawn), the Potency entry in assay [1], in assay [2], in assay [3], in assay [5] and in assay [6] was “inactive” in each case. In addition, the Potency in assay [4] was 2.81 µM (active).
Take `CC1(C)CC[C@]2(C(=O)O)CC[C@]3(C)C(=CCC4[C@@]5(C)CC[C@H](O[C@@H]6O[C@H](C(=O)O)[C@@H](O)[C@H](O)[C@H]6O)C(C)(C)C5CC[C@]43C)C2C1` (stereo partly drawn): the Potency result in assay [1], in assay [2], in assay [3], in assay [4], in assay [5] and in assay [6] was “inactive” in each case.
Turning to `C[C@@H]1O[C@@H](O[C@@H]2[C@@H](O)[C@H](O[C@@H]3[C@@H](O)[C@@H](O)[C@H](O[C@H]4[C@H](OC(=O)[C@]56CCC(C)(C)C[C@H]5C5=CCC7[C@@]8(C)C[C@H](O)[C@H](O[C@@H]9O[C@H](C(=O)O)[C@@H](O)[C@H](O)[C@H]9O)[C@@](C)(CO)C8[C@H](O)C[C@@]7(C)[C@]5(C)C[C@H]6O)O[C@@H](CO)[C@@H]4O)O[C@H]3C)OC[C@H]2O)[C@H](O)[C@H](O)[C@H]1O` (stereo partly drawn), the Potency result in assay [1] and in assay [2] was “inactive” each time. The activity change, negative = inhibition in assay [3] is 2.08% [at 11.6 µM]. Further, the activity change, negative = thiol reactive in assay [4] is 382% [at 11.5 µM]. The activity, negative = inhibition in assay [5] is 4.49% [at 11.6 µM]. Besides, in assay [6], the redox activity (% of DA3003) was 16.5% [at 11.5 µM].
Turning to `CC(C)=CCC[C@](C)(O[C@@H]1O[C@H](CO)[C@@H](O)[C@H](O)[C@H]1O)[C@H]1CC[C@]2(C)[C@@H]1[C@H](O)CC1[C@@]3(C)CC[C@H](O)C(C)(C)C3[C@@H](O[C@@H]3O[C@H](CO)[C@@H](O)[C@H](O)[C@H]3O[C@@H]3O[C@@H](C)[C@H](O)[C@@H](O)[C@H]3O)C[C@]12C` (stereo partly drawn), the Potency entry in assay [1] and in assay [2] was “inactive” each time. Besides, the activity change, negative = inhibition in assay [3] is -2.06% [at 11.6 µM]. For the same compound, the activity change, negative = thiol reactive in assay [4] was 209% [at 11.5 µM]. The activity, negative = inhibition in assay [5] is 4.23% [at 11.6 µM]. Also, the redox activity (% of DA3003) in assay [6] is 5.49% [at 11.5 µM].
In the case of `Cc1ccc([C@@H]2CC=C(C(=O)O)[C@H](c3ccc(C(C)(C)C)cc3)N2S(=O)(=O)c2ccc(C)cc2)cc1`, the Potency entry in assay [1], in assay [2], in assay [3], in assay [4], in assay [5] and in assay [6] was “inactive” each time.
Regarding `C=C1CCC[C@]2(C)CC[C@@](O)(C(=C)C(=O)O)C[C@@H]12`, the Potency result in assay [1], in assay [2], in assay [3], in assay [4], in assay [5] and in assay [6] was “inactive” each time.
Take `OCC1OC(Oc2cc(O)cc(/C=C/c3ccc(OC4OC(CO)C(O)C(O)C4O)cc3O)c2)C(O)C(O)C1O` (stereo not drawn): the Potency entry in assay [1], in assay [2], in assay [3], in assay [4], in assay [5] and in assay [6] was “inactive” throughout.
As for `C[C@H](O)C(O)(C(=O)OCc1ccccc1NC(=O)CCC(N)C(=O)O)[C@H](C)O` (stereo partly drawn), the Potency result in assay [1], in assay [2], in assay [3], in assay [4], in assay [5] and in assay [6] was “inactive” in each case.
In the case of `COc1ccc(C2(O)c3ccccc3NC(=O)C2OC)cc1` (stereo not drawn), the Potency entry in assay [1], in assay [2], in assay [3], in assay [4], in assay [5] and in assay [6] was “inactive” each time.
Take `CCC1(O)CC2c3cc(OC)c(OC)cc3CCN2CC1CC(C)C` (stereo not drawn): the Potency entry in assay [1], in assay [2], in assay [3], in assay [4], in assay [5] and in assay [6] was “inactive” throughout.
For `N#Cc1cccc(-c2c[nH]c3ncnc(N4CCOCC4)c23)c1`, the Potency result in assay [1], in assay [2], in assay [3], in assay [4], in assay [5] and in assay [6] was “inactive” each time.
As for `C=CC1(C)CC=C2C(CCC3C(C)(C(=O)O)CCCC23C)C1` (stereo not drawn), the Potency result in assay [1], in assay [2], in assay [3], in assay [4], in assay [5] and in assay [6] was “inactive” in each case.
In the case of `O=C(OCc1ccccc1O[C@@H]1O[C@H](CO)[C@@H](O)[C@H](O)[C@H]1O)C1(O)C=CCCC1O` (stereo partly drawn), the Potency entry in assay [1], in assay [2], in assay [3], in assay [5] and in assay [6] was “inactive” throughout. Further, in assay [4], the Potency was 5.82 µM (active).
On to `CC(C)=C1CC2C(CCC2(C)O)C(C)(O)CC1=O` (stereo not drawn), for which the Potency result in assay [1], in assay [2], in assay [3], in assay [5] and in assay [6] was “inactive” in each case. Besides, the Potency in assay [4] was 23.8 µM (active).
As for `COc1cc2nc(=NC(=O)c3cccnc3)n3c(c2cc1OC)NCC3`, the Potency entry in assay [1], in assay [2], in assay [3], in assay [4], in assay [5] and in assay [6] was “inactive” each time.
In the case of `CC[C@H]1OC(=O)[C@H](C)[C@@H](O[C@H]2C[C@@](C)(OC)[C@@H](O)[C@H](C)O2)C(C)[C@@H](O[C@@H]2O[C@H](C)C[C@H](N(C)C)[C@H]2O)[C@](C)(O)C[C@@H](C)CN(C)[C@H](C)[C@@H](O)[C@]1(C)O` (stereo partly drawn), the Potency entry in assay [1], in assay [2], in assay [3], in assay [4], in assay [5] and in assay [6] was “inactive” in each case.
